Assay outcomes as filed in PubChem BioAssay.
NPC1 prom act = qHTS Assay for NPC1 Promoter Activators; Huh7 NPC1 promoter luciferase reporter, 24 h; Potency, µM (doses to about 9.22 µM), for the others: at the top dose activation, actives largely listed as activators; actives 2.4% (n = 320,000); AID 485313, 2010; also: % of control where 0% means no effect; nearly all actives have a fitted effect of over 60% in size
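Luminescence read-out of NPC1 promoter-driven luciferase in stably transfected Huh7 cells; compounds delivered in DMSO and left 24 h at 37C, 5% CO2, qHTS titration format.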
SMN2 splice enh = qHTS Assay for Enhancers of SMN2 Splice Variant Expression; actives 2.8% (n = 210,000); AID 1458, 2008; HEK293 SMN2-luciferase splicing reporter, luminescence, 30-36 h; Potency, µM (series often up to 46.1 µM), for the others: top-dose activity change, positive = activation, usual class: activators; also: % of control where 0% means no effect; nearly all actives have a fitted effect of over 55% in size
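qHTS luciferase splicing reporter: luminescence rises when SMN2 exon 7 is included in transfected HEK293 cells. Compound exposure lasted 30-36 h at 37C, with 4.5 mM final sodium butyrate as control, followed by a ONE-Glo read.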
ELG1 repair inh = qHTS screen for small molecules that inhibit ELG1-dependent DNA repair in human embryonic kidney (HEK293T) cells expressing luciferase-tagged ELG1. Potency, µM (titrated, usually from 46.1 µM), for the others: top-dose activity change, negative = inhibition, actives largely listed as inhibitors. HEK293T ELG1-luciferase reporter, luminescence, 16 h; DNA damage induced by 5-fluorouridine. actives 2.3% (n = 330,000); also: % is scaled to controls: 0 for no effect and ±100 for the full control effect; nearly all actives have a fitted effect of over 55% in size
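5-Fluorouridine DNA damage + compound/DMSO, 2,000 cells/well, 16 h, 37 °C/5% CO2. ONE-Glo, 30 min RT, luminescence. Readout = decrease in reporter signal.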
ELG1 genotoxic = qHTS screen for small molecules that induce genotoxicity in human embryonic kidney (HEK293T) cells expressing luciferase-tagged ELG1. HEK293T ELG1-luciferase reporter, luminescence, 16 h. Potency, µM (doses to about 46 µM), for the others: at the top dose activity change, positive = activation, actives largely listed as activators. actives 1.3% (n = 330,000); also: % of control where 0% means no effect; nearly all actives have a fitted effect of over 60% in size
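DMSO vehicle served as control against compound-treated ELG1-luciferase HEK293T cells; exposure lasted 16 hr at 37 °C and 5% CO2, followed by ONE-Glo luminescence detection after 30 min.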
FLuc counter = qHTS profiling assay for firefly luciferase inhibitor/activator using purifed enzyme and Km concentrations of substrates (counterscreen for miR-21 project); Luciferin 4-monooxygenase (Photinus pyralis), P08659; actives 6.9% (n = 360,000); Potency, µM (doses to about 57.5 µM), for inactives: at the highest dose activity change, negative = inhibition, actives largely listed as inhibitors; purified FLuc, Km substrates, luminescence inhibition;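 also: plate controls were vehicle for no effect and reference inhibitor for full effect; nearly all actives have a fitted effect of over 55% in size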
Target sequence (P08659 whole entry, looked up): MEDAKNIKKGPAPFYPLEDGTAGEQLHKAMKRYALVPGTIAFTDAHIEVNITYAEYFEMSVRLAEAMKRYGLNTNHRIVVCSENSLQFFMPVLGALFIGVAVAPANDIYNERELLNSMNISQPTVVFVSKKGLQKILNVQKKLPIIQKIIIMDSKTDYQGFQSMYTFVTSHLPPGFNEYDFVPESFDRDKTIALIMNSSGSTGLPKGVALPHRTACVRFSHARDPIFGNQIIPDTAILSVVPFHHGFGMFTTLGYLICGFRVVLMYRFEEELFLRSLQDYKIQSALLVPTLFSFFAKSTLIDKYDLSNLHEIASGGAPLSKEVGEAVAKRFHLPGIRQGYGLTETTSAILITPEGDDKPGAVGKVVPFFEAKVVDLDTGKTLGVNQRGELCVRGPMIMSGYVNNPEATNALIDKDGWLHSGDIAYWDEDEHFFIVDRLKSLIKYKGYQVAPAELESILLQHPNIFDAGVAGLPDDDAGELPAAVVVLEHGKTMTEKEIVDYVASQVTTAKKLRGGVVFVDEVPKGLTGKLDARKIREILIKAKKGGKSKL
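Purified P. pyralis luciferase (10nM final) with 10uM D-luciferin and 10uM ATP (Km levels) in 50mM Tris acetate pH 7.5, 10mM Mg acetate, 0.01% Tween-20, 0.05% BSA; qHTS 6-point titration, ~60 µM downward; luminescence read.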
Rab9 promoter act = qHTS Assay for Rab9 Promoter Activators | Huh7 Rab9 promoter-luciferase reporter, luminescence, 24 h | Potency, µM (titrated, usually from 9.22 µM), for the others: top-dose activation, negative = inhibition, actives largely listed as activators | actives 2.8% (n = 320,000); also: % of control where 0% means no effect; nearly all actives have a fitted effect of over 60% in size
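Luciferase signal after 10 min detection reagent at ambient indicates Rab9 promoter upregulation; stably transfected Huh7 cells were treated 24 h with compound in DMSO at 37 °C, 5% CO2.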
Active calls of the source: *; ? = inconclusive; . = not tested or not shown; ! = not confirmed by another sample; [ ] = dose if it differs, or a comment. Shown are actives, neighbours in structure and some others; about 9.2% of the full set was active somewhere. Calls follow the shape of the dose curve; as a rule, active = well fitted curve in the direction sought with a large enough effect; inconclusive = small, poorly fitted or top-dose-only effect, or another doubt; inactive = no such curve, though single readings can be large; an effect the other way counts as inactive or inconclusive. Potency is read from the fitted curve at half-maximal effect.

SMILES | NPC1 prom act | SMN2 splice enh | ELG1 repair inh | ELG1 genotoxic | FLuc counter | Rab9 promoter act
O=S(=O)(NCCO)c1cc[c]([Sb])cc1 | . | -4%[9.22 µM] | . | . | . | .
CN(C)C(=O)Oc1ccnc2cc(Cl)ccc12 | -7% | ? | ? | -7% | 1% | -5%
Cc1ccc(NC(=[OH+])c2cc3ccccc3cc2O)c(C)c1.Cc1ccc(NC(=[OH+])c2cc3ccccc3cc2O)c(C)c1.[Ni] | . | 23%[9.22 µM] | . | . | . | .
Cc1ccc(Cn2cc(C=O)c(-c3ccc(C)cc3)n2)cc1 | 25% | ? | ? | ? | 17µM* | ?
COc1cccc(OCc2cc(C(=O)N3C[C@H]4C[C@@H](C3)c3cccc(=O)n3C4)no2)c1 | 3.2µM* | . | ? | 18µM* | 17µM* | 4µM*
Cc1ccc(S(=O)(=O)N2CCC(=O)N(CCOC(=O)Nc3cccc(Cl)c3)CC2)cc1 | 0% | -36% | -24% | 4% | ? | 1%
COc1ccc(C(CC(=O)N2CCC3(CC2)OCCO3)NS(=O)(=O)c2ccc(F)cc2)cc1 (stereo unspecified) | -6% | -5% | -13% | -3% | -1% | 3.5µM*
O=C(C[N+]12CCC(CC1)C(OC(=O)c1ccccc1)C2)c1ccc([N+](=O)[O-])cc1 (stereo unspecified) | -6% | . | ? | -5% | 2% | 9%
O=[N+]([O-])c1ccc2c3c(cccc13)CC2 | . | -16% | . | . | . | .
COc1ccc(C(=O)O[C@H]2CC[C@@]3(C)[C@H]4CC[C@H]5[C@]3(C[C@]3(O)[C@H]6CN7C[C@H](C)CC[C@H]7[C@](C)(O)[C@]6(O)[C@H](O)C[C@]53O)O[C@]24O)cc1OC | . | -2%[9.22 µM] | . | . | . | .
COc1ccccc1OCCCn1cc(C=O)c2ccccc21 | ? | . | ? | -1% | ? | 0.5µM*
COC(=O)c1c(C)n(Cc2ccccc2)c2ccc(O)cc12 | -6% | . | -14% | -7% | ? | -3%
CCCC(c1nnnn1Cc1cccs1)N1CCN(c2nc3ccccc3s2)CC1 (stereo unspecified) | 2% | -71% | 23µM* | -18% | 0% | 1%
CC(=O)Nc1ccccc1C(=O)OCc1ccccc1F | 16% | 24% | ? | ? | -4% | 17%
CCOC(=O)CC(SP(=O)(OC)OC)C(=O)OCC (stereo unspecified) | . | -4% | . | . | . | .
CC(=O)OC1CC[C@]2(C#N)[C@H]3CC[C@]4(C)[C@H](C5C=CC(=O)O5)CCC4(O)C3CCC2(O)C1 (stereo partly specified) | 15% | . | 15µM* | -14% | 1% | -5%
COc1ccc(/C=C2\C(=O)NC(=O)N(Cc3ccccc3)C2=O)c(OC)c1OC | 3% | 7% | 22% | 6% | -20% | 0%
CCc1ccc(CN2CCN(Cc3ccc(SC)cc3)CC2)cc1 | -6% | -87% | 5.8µM* | -3% | 1% | -10%
COc1ccc2c(c1)NP(=S)(Oc1ccccc1)N2 (stereo unspecified) | 19% | . | ? | ? | 6.7µM* | 0%
CC(C)=CCCC1(C)C=Cc2c(O)c3c(c(CC=C(C)C)c2O1)OC12C(CC4CC1C(C)(C)OC2(C/C=C(/C)C(=O)O)C4O)C3=O (stereo unspecified) | . | -25% | . | . | . | .
COc1ccc(-c2cc(=NCCC(=O)O)c3cc(C)ccc3o2)cc1 | ? | . | ? | ? | 13µM* | ?
C=CCc1ccc(OC(=O)NC2CCCCC2)c(OC)c1 | ? | . | ? | ? | 11µM* | 3.5µM*
Cc1ccc(NC(=O)OC(C)CNC(=O)Oc2cccc(C)c2)cc1 (stereo unspecified) | 16% | -3% | ? | -12% | 24µM* | 25%
Brc1c(Br)c(Br)c2n[nH]nc2c1Br | 0%[46.1 µM] | -16% | . | . | . | -32%[46.1 µM]
CCCC(=O)Cl | . | -1% | . | . | . | .
SMILES | NPC1 prom act | SMN2 splice enh | ELG1 repair inh | ELG1 genotoxic | FLuc counter | Rab9 promoter act
CN1CCc2nc3sc(C#N)c(N)c3c(-c3cccs3)c2C1 | 2% | 29% | -16% | -5% | 2% | -1%
NC(Cc1nc2ccccc2[nH]1)c1ccc(Cl)cc1 (stereo unspecified) | 14% | . | ? | 13µM* | 11µM* | ?
COC(=O)C(O)(c1ccc(NC(=O)c2ccccc2)cc1)C(F)(F)F (stereo unspecified) | ? | . | ? | 9% | 19µM* | ?
CC(C)CNCCc1ccccn1 | . | -21%[9.22 µM] | . | . | . | .
O=C(Cn1cc(C(=O)c2ccccc2F)c2ccccc21)NCc1ccco1 | 4% | -6% | 4% | 6% | -1% | 8%
CN(C)c1ccc(/C=C2/C(=N\O)C3CCN2CC3)cc1 | ? | . | ? | ? | 19µM* | 2.8µM*
CCOc1ccc(NC(=O)c2ccc(NC(=O)COC(=O)Cc3ccccc3)cc2)cc1 | ? | 20µM* | ? | ? | -14% | ?
Cc1ccc(/C=C2\C(=O)NC(=S)N(c3ccccc3F)C2=O)s1 | -5% | 5% | 23µM* | -18% | ? | -4%
COc1ccc(-n2nc(C(=O)NCC(=O)N3CCC4(CC3)OCCO4)c3ccccc3c2=O)c(OC)c1 | ? | . | ? | ? | 1.1µM* | ?
O=C(c1cc(-c2ccccc2)nc2ccccc12)N1CCC2(CC1)OCCO2 | -2% | 0% | -1% | 0% | ? | 2%
Cc1ccc(N=Cc2c(O)n(C)c(=O)n(C)c2=O)cc1 | 19% | . | 25% | 2% | 12µM* | 24%
O=C(O)c1cc[c]([Hg][Cl])cc1 | 9%[46.1 µM] | 0% | 16% | -2% | 6.7µM* | 7%[46.1 µM]
C(=NC1CCCCC1)=NC1CCCCC1 | . | 0% | . | . | . | .
CC(C)(C)c1ccc(OCCON2C(=O)CCC2=O)c(Cl)c1 | -9% | -6% | ? | ? | 15µM* | 0%
CN1CCc2cc3c(c4c2C1Cc1ccccc1-4)OCO3 (stereo unspecified) | 9% | . | ? | -6% | -1% | 6.3µM*
O=C(N/N=C/c1c(O)n(Cc2ccco2)c(=O)[nH]c1=O)c1ccccc1O | 2% | . | 12% | 0% | 15µM* | -1%
COCCCOc1ccnc(CS(=O)c2nc3ccccc3[nH]2)c1C (stereo unspecified) | 3.2µM* | . | ? | 14% | ? | 2.8µM*
O=c1[nH]c(=S)[nH]c(O)c1N=Nc1cccc(S(=O)(=O)N2CCOCC2)c1 | 1% | . | ? | 1% | 2% | -1%
C=CCc1ccc(OCCn2nnc3ccccc32)c(OC)c1 | 2.8µM* | . | ? | 16µM* | 11µM* | 4µM*
